Screening results (PubChem BioAssay)
PME-1 Maybr inh – inhibitors of human PME-1 in Maybridge library | inhibition, % at 9 µM | 16,000 compounds, 0.5% hits | recombinant PME-1, FP-Rh probe fluorescence polarization | Protein phosphatase methylesterase 1 (Homo sapiens), Q9Y570; in the data active = inhibition above about 30%
NOTCH ag – agonists of NOTCH signaling. NOTCH signaling luciferase reporter cells, luminescence. AID 434982, 2010. 15,000 compounds, 0.4% hits. activation, % at 2.5 µM; in the data active = activation above about 2.2%
Luminol counter – counter-screen for Nox1 inhibitors: inhibitors of luminol chemiluminescence. HRP/luminol/H2O2 chemiluminescence counterscreen. inhibition, % at 6.7 µM. 16,000 compounds, 0.4% hits; also: reference of the scale not given here
Nox1 inh – inhibitors of human NADPH oxidase 1 (Nox1) | Q9Y5S8 | HT29 cells, luminol chemiluminescence ROS | inhibition, % at 6.7 µM | 16,000 compounds, 0.81% hits | AID 1792, 2009
* marks the source's active call; other numbers are inactive results; · = not tested or not shown. Compounds with a hit are over-represented: about 2.2% of the library has one in this group of screens. Rule as the data show it, unless noted: active = inhibition above about 75%; inactive = the rest.

SMILES	PME-1 Maybr inh	NOTCH ag	Luminol counter	Nox1 inh
O=c1[nH]c2ccsc2c(=O)n1CCO	3	-1	13	84*
O=S(=O)(NCc1ccccc1)c1cc(Br)c(Br)s1	74*	0	-1	-26
Cn1nc(C(C)(C)C)cc1C(=O)NNc1c(Cl)cncc1Cl	2	·	3	-5
O=c1c2ccccc2c(=O)n2n1CC=CC2	2	0	3	3
O=[N+]([O-])c1cc(Cl)c(-n2cccc2)cc1N1CCCCC1	1	0	3	-73
O=[N+]([O-])c1cnc(Sc2n[nH]c(-c3cccs3)n2)s1	7	-1	-3	47
O=C(O)/C=C\C(=O)NCc1csc2ccccc12	3	-1	-4	-2
O=S(=O)(CCSc1nccc(-c2ccc(Cl)cc2)n1)c1ccccc1	0	0	-1	-32
O=S(=O)(Nc1ccc(N2CCCCC2)cc1)c1cc(S(=O)(=O)c2ccccc2)cs1	22	0	16	104*
O=C1c2cccc3c([N+](=O)[O-])ccc(c23)C(=O)N1NCCO	18	-1	-1	-8
O=C1c2ccccc2NC(c2ccccn2)N1CCCN1CCOCC1 (stereo unspecified)	-2	0	4	-66
N[C@@H](Cc1ccc(OC(F)(F)F)cc1)C(=O)O	-4	0	2	-9
Cn1cnc(S(=O)(=O)Nc2ccc(N3CCCCC3)cc2)c1	-1	-2	2	87*
N/C(=N/OC(=O)Nc1cccc(C(F)(F)F)c1)C1COc2ccccc2O1 (stereo unspecified)	0	2.4*	-2	-5
CC(=O)c1ccc(Sc2cccc(C(F)(F)F)c2)c([N+](=O)[O-])c1	32*	0	2	-8
FC(F)(F)COc1ccc(OCC(F)(F)F)c(-c2n[nH]c(=S)o2)c1	1	0	87*	15
Cc1nc(C)c(-c2n[nH]c(=S)n2C)s1	3	0	100*	6
S=C(Nc1ccc(Cl)cc1)Nc1ccc(-c2csnn2)cc1	7	0	-19	3
FC(F)(F)c1nnc(Nc2cccnc2)s1	4	4.5*	-1	-82
